For 70 sequences, median seed-adjusted z-score results are on record in PubChem BioAssay AID1347426 (Functional Genomics Laboratory (NCATS/FGL), 2020).

Among all 31,000 sequences or so, about 1,400 (4.5%) were called active. Many of the other results were omitted from the sample, so actives are more common in it than they were. A number with no mark means an inactive call.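 Rule for the calls: active = median seed-adjusted z-score above 1 or below -1; inactive = the rest.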

A short description of this assay: Novel Modifiers of Survival Motor Neuron (SMN) Protein: Gene Identification via Genome-wide siRNA Screen.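 Note: luminescence tracks full-length SMN protein made from the SMN2 reporter.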 Conditions: HEK293T SMN2-luciferase reporter, siRNA knockdown, 72 h; actives lie on both sides. The method in brief:
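siRNA screen, 10418 genes ×3 siRNAs; 1 pmol/well, lipid reverse transfection into HEK293T SMN2-luc reporter line. 72 h, 37 °C, 5% CO2; ONE-Glo readout. Data: neg-ctrl normalized, log10, MAD; hit = MAD >1.0 or < -1.0.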
(In general: A reporter such as luciferase makes a cellular process visible.)
Consider CAUCCAUUUGUCUUGCAAATT against GTF2F2, for which the median seed-adjusted z-score is -1.14 (active). Regarding GGCUAUGUGCGGGAGUAUATT against PI4KA, the median seed-adjusted z-score was 0. With CUUAGACUGUUUCCACUUATT against PARK2, the median seed-adjusted z-score is 0.146. As to CUACCGGGCUGACCUCAAATT against GPR153, the median seed-adjusted z-score was -1.08 (active). Turning to CCCAAUCAGUAAGAACCAATT against CEACAM1, the median seed-adjusted z-score is -0.211. Take UCCCGUUCCGUACGACUUATT against DHRS7C: the median seed-adjusted z-score was -0.398.

Consider GGAAUACCUUAUUGAUGUATT against CST8, for which the median seed-adjusted z-score was -0.0126. In the case of GGAUGGACUUUAUCCAGCATT against TM7SF4, the median seed-adjusted z-score was 0.0246. As for GGAAGUUGUUCAACGAGAUTT against MLPH, the median seed-adjusted z-score is -1.2 (active). For the sequence GCUGCUCACUGUUUCAUGATT against PRSS36, the median seed-adjusted z-score was 0.589. CCUACAGCAGUGUCUAUGATT against EIF3C: the median seed-adjusted z-score is 0.56. To CAAGCUGUCUAAGUCCAAATT against NOVA1 belongs -0.486; to GAAGAGUUACUACAGUAAATT against MYT1, -0.292; to UCAUCACAGCGGUACUGUATT against ITGAX, -0.0677. To ACAGUGUAUUCAAACAGUATT against NGF belongs -0.325; to CUGUUGAGGUUGUUAUUGATT against GABPA, 1.43 (active); to CAAAUCCAGUGGUGGGUAATT against S100A6, -0.264. For the sequence AGCUAACAGCGGCUCAAGATT against NR1H2, the median seed-adjusted z-score was 0.069. In the case of CAUGAUAUCUGGACCCAAATT against SSX3, the median seed-adjusted z-score is 0. Consider CAAUGAACACUACUAACCATT against IL31RA, for which the median seed-adjusted z-score is 0.36.

Take AGACAAUUUGUAACUAGAATT against NEUROD2: the median seed-adjusted z-score is -0.103. Turning to CAGUUCCAGAUGAACCAUATT against DHDDS, the median seed-adjusted z-score was 0.0122. For GAAUUGGGCUUGUUGAUAUTT against KCNB2, the median seed-adjusted z-score is 1.22 (active). As for CCCACACUCUAGACUGAAATT against MEF2D, the median seed-adjusted z-score is 0.0021. CCAUUAUCGCUGUCUUCUATT against CXCR7: the median seed-adjusted z-score was -0.511. Turning to GAGUCGAGAAGAUAAUGGATT against RABGEF1, the median seed-adjusted z-score was 0.278. As for GGUUUGGGAUGGGAAUUGATT against SUPT16H, the median seed-adjusted z-score was 1.2 (active). Consider GGAGGUUAAAGUGAAGAUUTT against MORF4L2, for which the median seed-adjusted z-score is 0.389.

Turning to CUACCUCUAUAUCACCAAATT against KDELR1, the median seed-adjusted z-score was -0.0168. As for AGAGCUCACUCGUCCCAAUTT against CXCL16, the median seed-adjusted z-score is 0.201. Regarding CCUCGACCCUGUUUCUUAUTT against ARL4D, the median seed-adjusted z-score is -0.523. As to GGGCGAUGUCCAUCCACAATT against PIF1, the median seed-adjusted z-score was -0.0455. For GGCCUUUCCUUUACUGUCATT against ABCC4 the value was -1.66 (active). To GAACCUCAGUCAAAUCGAUTT against OXSR1 belongs -0.0682. For GCUGUAAACAGUCAUCAGATT against ZNF180, the median seed-adjusted z-score was 0. Regarding CGGUAUAAUCGGAAUCGGATT against MKI67IP, the median seed-adjusted z-score was 0.426. CGCCUUUCAUUUUUGCUGATT against TGM1: the median seed-adjusted z-score was -0.286. For the sequence GCAUCAUUGAAGGACUAGATT against HEY1, the median seed-adjusted z-score is -0.023. For the sequence GCCUCUUUCUGUCAGCAUUTT against SPAG4, the median seed-adjusted z-score is -0.219. On to GACCUCACGUUGUCGAAGATT against GTPBP4, for which the median seed-adjusted z-score was 1.01 (active).

For CCAUUGAAGCUUGAGAGAATT against ZNF286A, the median seed-adjusted z-score was 0.0368. As for ACCUUGGUGUUGGACCUCATT against RNF26, the median seed-adjusted z-score is 0.359.

Turning to CGUUGCUAGUGCUCACUUATT against FRAG1, the median seed-adjusted z-score is -0.554. Take GAGAAUAUCUGGAACCAGUTT against BDKRB1: the median seed-adjusted z-score was 0.448.

Consider GCAUGUUGUUGAUCAUGGATT against MAFB, for which the median seed-adjusted z-score is 0.674. For CAUGGUCACUGCUAGUGUATT against MBOAT1 the value was -1.22 (active); for GCCUAGAGCUAAGUACCAATT against CHUK, -0.613; for GAAUUGACAAUCUCAUAGATT against MCCC2, -0.0566. As to AACUGGACCUUAAAAAGAATT against POU4F3, the median seed-adjusted z-score was 0. On to AGCCUUUAGUGUCCGUUCATT against ZNF347, for which the median seed-adjusted z-score is 0. As for CCAACGACGUGGUGCAGAATT against CLDN14, the median seed-adjusted z-score is -0.456.

As for GCCUGGAUGCUAAUCAAGATT against S100A12, the median seed-adjusted z-score is 0.346.

As to CAUUAUCGAUACUAUGUAATT against PSMD6, the median seed-adjusted z-score is -1.03 (active). Turning to CGACGACGUGCAAGACCAATT against ZNF787, the median seed-adjusted z-score was -0.0628. GCAAUUCCAUGAUAAGGAATT against MMP20: the median seed-adjusted z-score was 0.0623.

Consider CAAUCACUGUGGAAUAUCATT against INPPL1, for which the median seed-adjusted z-score was 0.199.

For the sequence GCUCUUUGCCGUUUCUAAUTT against SLC29A2, the median seed-adjusted z-score is -0.0569. In the case of GGAAGGCUUUUAGCAAUGATT against ZNF570, the median seed-adjusted z-score is 0.662. As for GAAUGAAAUCAGAGUAUAATT against RNF125, the median seed-adjusted z-score was 0.204. For the sequence GUAUGAGUGUGACCGGGAATT against MRC2, the median seed-adjusted z-score was -1.34 (active). Regarding GGAGUCUACUUUACCGGUATT against BPIL2, the median seed-adjusted z-score was -0.63. As for CCAUGACACGGUCCUCCAATT against ICAM2, the median seed-adjusted z-score is 0.269. For the sequence CCCUGGCAGCUAGUAGGUUTT against BATF3, the median seed-adjusted z-score was 0.698. Regarding CCAUAUAAGUUUACGUUUATT against TM9SF2, the median seed-adjusted z-score is 1.09 (active). Take CCACACUUUUGGUCUUUAATT against PGDS: the median seed-adjusted z-score was 0.02. On to CGUGAUUGACUAUGAGGAATT against GRM6, for which the median seed-adjusted z-score is -0.0544. For GAACCAUACAUACUACAGATT against WDR31, the median seed-adjusted z-score is 0.796. To AUACGGCUCUAACAGAUUATT against DBI belongs 0.0661.

GCUUGUUCCUUCAAUUAAATT against ZNF41: the median seed-adjusted z-score was 0.342. GGAUGAGUACAGAUUUACATT against CLPX: the median seed-adjusted z-score is -0.0436.
